# Hits are enriched below; roughly 27% of the tested compounds scored in any of these assays.
# CYP2C19 inhib: blocks human cytochrome P450 2C19; P33261; CYP2C19 Supersomes, luciferin-H EGE luminescence, 30 min; inhibition, % at 5 µM; 96,000 compounds, 21% hits; AID 778;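 active = CYP2C19 inhibition above a set limit at 5 µM in the primary screen, cut at about 50% in these data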;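 note: plate controls were negative control wells for no effect and 2.5 mM tranylcypromine positive control for full effect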
# Target sequence (P33261 whole entry, looked up): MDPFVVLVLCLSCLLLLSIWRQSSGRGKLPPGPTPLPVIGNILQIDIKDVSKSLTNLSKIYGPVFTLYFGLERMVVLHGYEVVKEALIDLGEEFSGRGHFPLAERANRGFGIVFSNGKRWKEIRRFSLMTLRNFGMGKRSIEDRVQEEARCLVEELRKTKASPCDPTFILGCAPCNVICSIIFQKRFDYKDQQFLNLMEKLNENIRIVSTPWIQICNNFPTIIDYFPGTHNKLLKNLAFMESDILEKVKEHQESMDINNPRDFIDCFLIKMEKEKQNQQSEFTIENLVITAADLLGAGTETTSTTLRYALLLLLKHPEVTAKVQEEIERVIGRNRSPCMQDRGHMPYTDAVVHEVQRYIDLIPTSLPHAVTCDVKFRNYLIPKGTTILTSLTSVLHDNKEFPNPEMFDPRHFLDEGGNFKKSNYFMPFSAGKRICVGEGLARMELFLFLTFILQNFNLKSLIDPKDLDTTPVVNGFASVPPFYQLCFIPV
# CYP2C9 activ: CYP2C9 (human) activation; P11712; recombinant CYP2C9, luciferin-H conversion, luminescence; hits give high values; factor 1 = untreated enzyme, 0 = blocked; activation factor at 5 µM; 96,000 compounds, 1.4% hits; AID 1024;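 active = activation factor of 2 or more for CYP2C9 at a 5 µM dose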;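 note: 0 = sulfaphenazole-blocked wells and 1 = vehicle-only wells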
# sEH activator: increases human soluble epoxide hydrolase activity. 91,000 compounds, 0.04% hits. P34913. activation, % at 2 µM. purified human sEH enzymatic activity, activator screen. AID 717; in the data active = activation above about 37%
# CYP2C9 inhib: blocks human cytochrome P450 2C9; CYP2C9 Supersomes, luciferin-H conversion, luminescence; 96,000 compounds, 20% hits; P11712; inhibition, % at 5 µM;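 active = blocking of liver enzyme CYP2C9 beyond about 50% at 5 µM, limit read from the data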
# CYP2C19 activ: increases human CYP2C19 enzyme activity; 96,000 tested, under 10 active; recombinant CYP2C19, luciferin-H EGE luminescence; hits give high values; 0 = fully inhibited enzyme, 1 = untreated enzyme; activation factor at 5 µM; P33261;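 active = activation factor of at least 2 at 5 µM in the primary screen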;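 note: 0 = wells with 2.5 mM tranylcypromine and 1 = vehicle-only wells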
# sEH inhibitor: soluble epoxide hydrolase (human) inhibition | 91,000 compounds, 0.34% hits | AID 707 | recombinant human sEH enzymatic activity assay | inhibition, % at 2 µM; in the data active = inhibition above about 80%
# The depositor's hits bear a star; x = not tested or not shown.
SMILES,CYP2C19 inhib,CYP2C9 activ,sEH activator,CYP2C9 inhib,CYP2C19 activ,sEH inhibitor
CCC(Sc1ncccc1C(=O)OC(C)C)C(=O)NCc1ccco1 (stereo unspecified),55*,0.5,12,50,0.5,-14
CCc1ccc(-c2cc(C(=O)Nn3cnnc3)c3ccccc3n2)cc1,83*,0,7,99*,0.2,-4
O=C(OCCNC(=O)c1ccc2ccccc2n1)c1cccnc1,90*,0.3,-9,66*,0.1,10
CCCC(=O)n1nc(-c2ccco2)nc1N,14,1,-12,4,0.9,10
O=S(=O)(NCc1ccc2c(c1)OCO2)c1cccc(S(=O)(=O)N2CCOCC2)c1,75*,0.7,12,35,0.3,-8
CCOC(=O)c1c(OCC)[nH]c2ccc(O)cc12,-3,1.6,3,-62,1,0
CC(=O)Nc1cn(C(C)=O)c(C)n1,-1,0.8,x,19,1,x
CC(c1ccccc1F)n1cc(C(=O)NCCCn2ccnc2)nn1 (stereo unspecified),x,x,10,x,x,-6
Cn1c(C(F)(F)F)nc2c(=O)oc3ccccc3c21,2,1,2,-3,1,-1
CCn1c(SCC(N)=O)nc2ccccc2c1=O,-11,1.1,1,-8,1.1,-2
Cc1ccc2nc3ccc(N4CCN(C)CC4)nn3c(=O)c2c1,21,1,-20,2,0.8,19
Cc1cc(NC(=O)CN2CCN(c3ncccn3)CC2)no1,-10,1,-2,1,1.1,3
Cc1nn(Cc2ccc(Cl)cc2)c(C)c1N,x,x,-7,x,x,6
CCCn1c(SCC(=O)N2c3ccc(F)cc3CCC2C)nnc1-c1ccccn1 (stereo unspecified),x,x,3,x,x,-3
COc1ccc(Cl)cc1N1C(=O)C2CCCN2C1c1ccc(F)cc1 (stereo unspecified),49,2*,4,-98,0.5,-6
CCc1nnc(NC(=O)CSc2nnc(-c3ccoc3C)n2-c2ccc(C)cc2)s1,64*,0.3,-6,66*,0.4,4
CC1CN(S(=O)(=O)c2ccc(Cl)c(C(F)(F)F)c2)CC(C)O1 (stereo unspecified),22,2.3*,9,-130,0.8,-8
O=S(=O)(NCc1cn2ccsc2n1)c1ccc(Oc2ccccc2)cc1,69*,0.2,14,80*,0.3,-16
COC(=O)CCC(=O)NC(=S)Nc1cc(Cl)ccc1Cl,54*,0.5,-3,53*,0.5,5
COCCNC(=O)c1ccc(CN2CCOCC2)cc1,x,x,3,x,x,-3
C1=C(CCNCC2CC2)CCCC1,54*,1.6,21,-56,0.5,-21
COc1ccc(-n2nnnc2SCC(=O)c2cccc(OC)c2)cc1,27,0.7,-3,27,0.7,4
Cc1ccc(C)c2[nH]c(=O)c(CN(CCN3CCOCC3)Cc3nnnn3CC3CCCO3)cc12 (stereo unspecified),-6,1.1,1,-14,1.1,0
COCCCNC(=O)c1ccc(Cn2c(=O)c3ccccc3n(Cc3ccccc3C#N)c2=O)cc1,52*,0.4,-27,59*,0.5,25
COC(=O)CC1=NC(=O)CS1,-21,1.1,x,-14,1.2,x
SMILES,CYP2C19 inhib,CYP2C9 activ,sEH activator,CYP2C9 inhib,CYP2C19 activ,sEH inhibitor
Cc1ccc2nc(SCc3nnc(-c4ccccc4Br)o3)[nH]c2c1,83*,0.3,-3,75*,0.2,4
COC(=O)c1ccc(NC(=O)COc2ccccc2OC)cc1,44,0.8,-9,20,0.6,8
Cc1csc(C(C#N)C(=O)c2cc3ccccc3o2)n1 (stereo unspecified),4,0.4,-5,60*,1,7
CCOC(=O)C(CC)n1nc(C)n2c(cc3sccc32)c1=O (stereo unspecified),31,0.5,x,50,0.7,x
O=C(OCCN1CCCCC1)c1ccc(O)cc1,-15,1,3,3,1.2,-5
CCN(CC)CCNC(=O)C1c2cc(OC)c(OC)cc2C(=O)N2CCc3ccccc3C12 (stereo unspecified),2,0.2,x,76*,1,x
CCc1nnc(NC(=O)C2CCCN(c3nc4ccccc4s3)C2)s1 (stereo unspecified),21,0.9,-15,6,0.8,14
COc1ccc(NC(=O)C2CCCN(S(=O)(=O)c3cccc4nonc34)C2)cc1 (stereo unspecified),4,0.9,-31,13,1,31
CC1(C)CC(=NO)CC(C)(C)N1,8,0.7,-7,34,0.9,6
COc1ccc(C(=O)CSc2nc(SC)ns2)cc1OC,62*,1,20,-2,0.4,-24
COc1cc(S(=O)(=O)Nc2cccc(C(=O)O)c2)c(OC)cc1Cl,-10,1.1,-1,-10,1.1,3
O=C(NCC1CCCO1)c1cc(-c2ccccc2)on1 (stereo unspecified),-4,2.6*,-10,-156,1,12
CC(C)CC(=O)NCCNC(=O)c1cc(OCC(F)(F)F)ccc1OCC(F)(F)F,4,0.1,12,87*,1,-11
COc1ccccc1NC(=O)c1ccccc1NS(C)(=O)=O,-2,0.8,12,19,1,-11
COc1ccccc1C(=O)NCCN1CCN(C(=O)c2ccccc2OC)CC1,6,1,-2,-1,0.9,4
CC1(C)CC(=O)C=C(Nc2ccc(C(=O)O)cc2)C1,x,x,4,x,x,-7
COc1ccc(-c2nc(C#N)c(NCCCn3ccnc3)o2)cc1OC,81*,0.1,-4,86*,0.2,7
FC(F)(F)c1nnc2sc(-c3cccs3)nn12,4,1,-6,2,1,6
O=C(Cc1ccc(-n2c(=O)[nH]c3ccccc3c2=O)cc1)N1CCN(c2ccccc2)CC1,3,0.9,2,8,1,-1
CCOc1ccccc1NC(=O)N1CCC(c2nc3ccccc3[nH]2)CC1,63*,1.5,-4,-47,0.4,2
COc1ccc(OC)c(S(=O)(=O)n2nc(C)cc2C)c1,68*,0.9,12,14,0.3,-12
CCOC(=O)Cn1nc(/C=C/c2ccccc2)ccc1=O,2,0.9,6,15,1,-3
CSC(=NC#N)N1CCN(c2ccccc2)CC1,51*,1,6,-4,0.5,-4
CCCC(=O)Nc1nc2c(OC)ccc(OC)c2s1,30,0.4,x,61*,0.7,x
Cc1cc(C)c(C)c(OCc2nc(-c3cccnc3)no2)c1,68*,0.8,0,22,0.3,3
CC(C)c1nnc(NC(=O)c2cccnc2)s1,-7,0.9,-5,8,1.1,6
C=CCn1c(Cc2cccs2)nnc1SC/C=C/c1ccccc1,70*,0.4,-6,58*,0.3,2

# Screens from PubChem BioAssay.
